About 3,200 (25%) of roughly 13,000 compounds showed an effect of 50% or more. The list shows a part of the results.
System: P. falciparum stage V gametocytes
Set-up: BacTiter-Glo ATP luminescence viability of purified stage V gametocytes in 384-well plates, per cent inhibition versus DMSO
Conditions: 48 h, 5 µM; inhibitor

Row | Compound | % Inhibition
1 | CCc1cccc2c(C#N)cn(CC(=O)Nc3ccc(OC)cc3)c12 [TCMDC-123527] | 78.76%
2 | Cc1cc(O)c(CNC2CCCCC2)cc1C [TCMDC-137589] | -0.1252%
3 | CN1CCC(NCc2cccc(-c3cnc(NCc4ccccc4)nc3)c2)CC1 [TCMDC-134119] | 58.9%
4 | Cc1cccc2nc(-c3cccc(-c4cccc(C(=O)NCCc5cn(C)cn5)c4)c3)[nH]c12 [TCMDC-132494] | -97.59%
5 | CN1CCN(c2ccc(Nc3ccnc4ccc(-c5ccccc5)cc34)cc2)CC1 [TCMDC-123917] | -37.23%
6 | COc1cc(F)c2nccc([C@@H](O)CN3CCC(NCc4cc5c(cc4F)OCCO5)CC3)c2c1 [TCMDC-141570] | 69.54%
7 | CCOc1ccc2ccccc2c1CNCCCCCCNCc1c(OCC)ccc2ccccc12 [TCMDC-137791] | 117.2%
8 | COc1ccc(C(=O)Nc2ccc3nc(N4CCCCC4)cc(C)c3c2)cc1[N+](=O)[O-] [TCMDC-125448] | -8.807%
9 | CCOc1ccc(-c2nonc2NC(=O)c2ccc(OC)cc2)cc1OCC [TCMDC-125208] | 49.87%
10 | O=C(NCCCN1CCC(N2CCCCC2)CC1)c1ccc2nc(N3CCCCC3)sc2c1 [TCMDC-124404] | 56.64%
11 | Cc1cc(N)c2cc(NC(=O)c3cc4ccccc4s3)ccc2n1 [TCMDC-139336] | 120.6%
12 | Cc1cc(-c2ccc(CN3Cc4ccccc4C3)cc2)ccc1S(=O)(=O)NCCN1CCCC1 [TCMDC-132293] | 17.83%
13 | O=C(CC1CCCCC1)NCC(NCCCNc1cc(=O)c2ccccc2[nH]1)c1cc(Br)cc(Br)c1 (stereo not drawn) [TCMDC-140315] | -37.31%
14 | Oc1ccc2[nH]c(-c3cccc(F)c3)nc2c1CN1CCCC1 [TCMDC-136531] | -40.99%
15 | Cn1cnc(-c2ccc3c(c2)CCN(CCC2CCC(NC(=O)/C=C/c4ccc(F)cc4)CC2)CC3)c1 (stereo not drawn) [TCMDC-140338] | 59.86%
16 | COc1ccc(-c2csc(N(CCCN(C)C)C(=O)c3cc4c(C)nn(-c5ccccc5)c4s3)n2)cc1 [TCMDC-124034] | 46.49%
17 | CCOC(=O)c1ccc(NC(=O)N(Cc2ccc(-c3cccc(CN4CCNCC4)c3)cc2)C2CCN(Cc3ccccc3)CC2)cc1 [TCMDC-139636] | 111.5%
18 | CC(C)CNCc1ccc(-c2cccc(CN(CCCN3CCN(C)CC3)C(=O)/C=C/c3ccccc3)c2)cc1 [TCMDC-140542] | 91.48%
19 | Cc1ccc(F)c(C(=O)Nc2cccc(-c3nn4ccccc4c3-c3ccnc(Nc4cccc(F)c4)n3)c2)c1F [TCMDC-135846] | -36.31%
20 | NC(=O)c1cccc(Nc2nccc(Nc3ccc(Oc4cccc(Cl)c4)c(Cl)c3)n2)c1 [TCMDC-138593] | -22.97%
21 | Cc1sc2nc(CSc3ccccc3)nc(N3CCN(CC(=O)N4CCCC4)CC3)c2c1C [TCMDC-125052] | -14.62%
22 | CN1C(=O)[C@H](NC(=O)[C@@H](Cc2ccccc2)NC(=S)Nc2ccccc2)N=C(c2ccccc2)c2ccccc21 [TCMDC-132115] | 12.99%
23 | COc1ccc(CN2CCC(C(=O)Nc3cccc(-c4cccc(Cl)c4)c3)CC2)cc1O [TCMDC-124610] | -57.51%
24 | Cn1cnc2c(SCc3ccccc3OCc3ccccc3)ncnc21 [TCMDC-136495] | -28.48%

Row | Compound | % Inhibition
25 | N#Cc1cccc(NC(=O)Nc2cccc(-c3cccc(-c4nc5ccc(C(F)(F)F)cc5[nH]4)c3)c2)c1 [TCMDC-133195] | -34.96%
26 | CNC(=O)C1Cc2c([nH]c3ccc(Cl)cc23)C2(CCN(CCc3ccccc3)CC2)N1 (stereo not drawn) [TCMDC-141285] | -33.98%
27 | CCCCN(Cc1cc(Cl)c(OC)c(OC)c1)c1ccc(C(O)(C(F)(F)F)C(F)(F)F)cc1 [TCMDC-135446] | 54.26%
28 | COc1ccc(NC(=O)[C@H](Cc2ccccc2)Nc2cc(C)nc(NCCc3ccc(F)cc3)n2)cc1 [TCMDC-134786] | 103.7%
29 | CCN(CC)CCN(Cc1ccc(-c2ccc(C(F)(F)F)cc2)cc1)C(=O)Cn1c(CCc2cccc(F)c2F)nc(=O)c2ccc(C)cc21 [TCMDC-141086] | 74.83%
30 | COc1ccc(-c2ccc(NC(=O)c3ccc(Cl)cc3)cc2)cc1CN1CCN(C)CC1 [TCMDC-132512] | 92.99%
31 | O=C(NC1CCN(Cc2ccccc2)CC1)c1cccc(-c2nc3ccc(Cl)cc3[nH]2)c1 [TCMDC-140425] | 27.77%
32 | Cc1nc(C)c(CC(=O)Nc2ccc(-c3cccc(-c4nc5c(C)cccc5[nH]4)c3)cc2)s1 [TCMDC-136998] | 88.79%
33 | COc1ccc2[nH]cc(C3CCN(CCCCCNC(=O)c4ccc(-c5ccccc5)cc4)CC3)c2c1 [TCMDC-139053] | 30.55%
34 | CN1CCN(c2ccc(-c3cccc(NC(=O)c4cccc([N+](=O)[O-])c4)c3)nn2)CC1 [TCMDC-125452] | -8.078%
35 | COCCNCc1ccc(-c2ccc(CN(C(=O)NC3CCCCC3)C3CCN(Cc4ccccc4)CC3)cc2)cc1 [TCMDC-140637] | 95.07%
36 | Cc1ccc(O)cc1Nc1ccnc2ccc(C(C)(C)C)cc12 [TCMDC-138885] | -11.57%
37 | Cc1cccc2nc(-c3cccc(-c4cccc(C(=O)N5CCCCC5CN5CCC(O)C5)c4)c3)[nH]c12 (stereo not drawn) [TCMDC-132347] | 6.025%
38 | N#Cc1ccc2c(c1)CCN(CCC1CCC(NC(=O)/C=C/c3nc4ccccc4s3)CC1)CC2 (stereo not drawn) [TCMDC-139686] | -32.82%
39 | Cc1cc(NCCCOc2ccc(Cl)cc2)nc(NCc2ccccc2)n1 [TCMDC-137548] | -22.71%
40 | Cc1cc(C(=O)Nc2ccc3c(c2)CCN3C2CCN(Cc3ccc(F)cc3Cl)C2)no1 (stereo not drawn) [TCMDC-135081] | 2.936%
41 | C[C@H](NC(=O)c1c(CN2CCC(N3CCCCC3=O)CC2)c(-c2cccs2)nc2ccccc12)C1CCCCC1 [TCMDC-141620] | -63.06%
42 | CC(CN1CCN(C)CC1)C(=O)Nc1cccc(-c2ccc(-c3nc4ccccc4[nH]3)cc2)c1 (stereo not drawn) [TCMDC-137147] | 83.04%
43 | CCN1CCN(c2cc(C)c3cc(NC(=O)c4cccc([N+](=O)[O-])c4)ccc3n2)CC1 [TCMDC-125577] | 8.914%
44 | NCC(=O)Nc1cccc(Nc2nccc(-c3c(-c4cccc(NC(=O)c5ccccc5)c4)nn4ccccc34)n2)c1 [TCMDC-135671] | -11.23%
45 | CCCC(=O)c1cnc2c(I)cccc2c1Nc1ccccc1C [TCMDC-138960] | -3.378%
46 | COc1cccc(-c2cccc(NC(=O)C3CCN(Cc4ccc(O)cc4)CC3)c2)c1 [TCMDC-124692] | 72.66%
47 | COc1ccc(-c2cc(-c3nc4ccc(CN)cc4[nH]3)c(=O)n(C)c2)cc1OC [TCMDC-135048] | 18.44%
48 | CC(C)(C)Nc1cc(C2CC2)nc(-c2ccccn2)n1 [TCMDC-124453] | 105.8%

Row | Compound | % Inhibition
49 | O=C(N[C@@H](Cc1ccccc1)[C@H](O)CNC1CCOCC1)c1cc(C2CCCC2)cc(N2CCCCS2(=O)=O)c1 [TCMDC-134938] | 31.68%
50 | Cc1cccc(-c2nc3[nH]c(=O)cc(NC(=O)C(C)C)n3n2)c1 [TCMDC-125001] | -2.254%
51 | COc1ccc(NC(=O)/C=C/c2ccccc2Cl)cc1OCCN1CCC(N2CCN(C)CC2)CC1 [TCMDC-140757] | 11.04%
52 | CN(C)CCCNCc1ccc(-c2ccc(F)c(Cl)c2)o1 [TCMDC-125238] | 41.34%
53 | Cc1cccc2nc(-c3ccc(-c4cccc(CNCCNC(=O)c5ccnn5C)c4)s3)[nH]c12.O=C(O)C(F)(F)F [TCMDC-133015] | -0.5354%
54 | O=C(O)C(F)(F)F.c1ccc2[nH]c(-c3ccc(-c4ccc(CN5CCN(c6ccncc6)CC5)cc4)cc3)nc2c1 [TCMDC-133830] | 15.5%
55 | CC(=O)Nc1cccc(C(=O)Nc2cccc(-c3ccc(-c4nc5cccc(C)c5[nH]4)s3)c2)c1 [TCMDC-132144] | 10.52%
56 | O=C(Cn1c2ccccc2c(=O)c2ccc(Cl)cc21)Nc1ccc(C(F)(F)F)cc1 [TCMDC-125568] | 64.99%
57 | OC(CN1CCN(C2CCCCC2)CC1)Cn1c2ccccc2c2cc(Br)ccc21 (stereo not drawn) [TCMDC-124167] | -21.87%
58 | COc1cc2c(OC)cccc2cc1CNCCCCCCNCc1cc2cccc(OC)c2cc1OC [TCMDC-137945] | 1.634%
59 | Cc1ccc(CNC(=O)[C@H](Cc2ccccc2)Nc2cc(C)nc(Nc3ccccc3)n2)cc1 [TCMDC-134858] | 7.065%
60 | CC(C)(CN)c1cc(-c2ccc(Cl)c(O)c2)c(-c2ccncc2)o1 [TCMDC-141334] | -68.46%
61 | COc1cc2nc(SCC(C)C)n(CCCn3ccnc3)c(=N)c2cc1OC [TCMDC-125667] | 47.91%
62 | COc1ccc2ccccc2c1CNCCCCCCNCc1c(OC)ccc2ccccc12 [TCMDC-137915] | 112.9%
63 | CCC(C)CN1CCC(N(C)c2cc(NC(=O)c3cccc(C)c3)ccn2)CC1 (stereo not drawn) [TCMDC-134950] | -9.268%
64 | O=C(/C=C/c1cc([N+](=O)[O-])ccc1Cl)N1CCC(CCN2CCC(c3c[nH]c4ccccc34)CC2)CC1 [TCMDC-139911] | 95.76%
65 | Cc1cc(OCc2ccccc2)c(OCc2ccccc2)cc1C(O)CN(C)Cc1ccccc1 (stereo not drawn) [TCMDC-131246] | 18.13%
66 | CC(=O)C1(c2ccccc2)CCN(CCC2(c3ccc(Cl)c(Cl)c3)CN(C(=O)Nc3cccc(C(F)(F)F)c3)CCO2)CC1 (stereo not drawn) [TCMDC-135342] | 34.05%
67 | COc1ccc(C(=O)NCc2ccccc2-c2ccc(C(C)(C)C)cc2)cc1O [TCMDC-136716] | -20.55%
68 | COc1cccc(OC)c1OCCCOc1c(C)nc(N)nc1N [TCMDC-131352] | 5.526%
69 | O=C(Nc1ccc2c(c1)CCN2C1CCN(Cc2cc(F)cc(F)c2F)C1)c1ccco1 (stereo not drawn) [TCMDC-135071] | -23.05%
70 | O=C(Cn1c(CCc2cccc(F)c2F)cc(=O)c2cccnc21)N(CCN1CCCC1)Cc1ccc(-c2ccc(C(F)(F)F)cc2)cc1 [TCMDC-141463] | 53.17%
71 | CN1CCC(NCc2cccc(-c3cccc(-c4nc5ccc(C(F)(F)F)cc5[nH]4)c3)c2)CC1 [TCMDC-132735] | 38.83%
72 | COC(=O)c1cc(C(=O)CN(Cc2ccccc2)C(C)C)ccc1O [TCMDC-131766] | 18.13%

Source: PMC4552634, “A New Set of Chemical Starting Points with Plasmodium falciparum Transmission-Blocking Potential for Antimalarial Drug Discovery” (PLoS ONE, 2015)
